# Reference: PubChem BioAssay AID2530 (National Center for Advancing Translational Sciences (NCATS), 2010)
# Records with an inconclusive call do not appear. Where a call stands in place of a potency, no number is given. Active and inactive are the calls of the source. Calls come from the whole dose curve; as a rule, active = well fitted inhibition curve with a large enough effect; inconclusive = small, poorly fitted or top-dose-only effect; inactive = flat fitted curve, though single readings scatter.
# Biological target: Luciferin 4-monooxygenase (Photuris pensylvanica) (UniProt Q27757)
# Assay: Secondary Assay for Luciferase (Kinase-Glo TM) Inhibition Counterscreen
# Conditions: Kinase-Glo luciferase enzyme, luminescence; series mostly up to 58.1 µM
# Method in brief: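 Inhibition was fitted with the Hill equation after normalizing luminescence to DMSO (basal) and 40 uM SIB 1757 (full inhibition). Kinase-Glo luciferase ran for 8 min at room temperature in imidazole buffer pH 7.2 with KCl, MgCl2 and 10 uM ATP.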
# Potency is the fitted concentration of half-maximal effect.
row,SMILES,Potency
1,O=C1C(Cl)=C(NC(=O)c2ccccc2)C(=O)C(Cl)=C1NC(=O)c1ccccc1,inactive
2,O=C1CCc2cc(S(=O)(=O)Nc3ccc(F)cc3)ccc2N1,inactive
3,O=C1CCc2cc(S(=O)(=O)Nc3ccccc3F)ccc2N1,inactive
4,Cc1ccc(NS(=O)(=O)c2ccc3c(c2)CCN(C(=O)C(F)(F)F)C3)cc1C,inactive
5,Cc1cccc(NS(=O)(=O)c2ccc3c(c2)CCC(=O)N3)c1,inactive
6,Cc1ccccc1NS(=O)(=O)c1ccc2c(c1)CCC(=O)N2,inactive
7,Cc1ccc2c(c1)c1ccc3c(c1n2C)C(=O)C=CC3=O,inactive
8,O=C1c2ccccc2C(=O)N1c1cnc2ccccc2c1,inactive
9,Cc1ccc(S(=O)(=O)/N=C2/C=C(Sc3ncn[nH]3)C(=O)c3ccccc32)cc1,inactive
10,c1ccc(C2=NNC(=NC3CC3)SC2)cc1,3.26 µM (active)
11,Cc1ccc(NS(=O)(=O)c2ccc(N3CCCC3=O)cc2)cc1C,inactive
12,COc1ccc(C(=O)C[n+]2ccc(N)c(C)c2C)cc1,inactive
13,Cc1ccccc1-c1nc(-c2ccccn2)no1,4.61 µM (active)
14,O=C1CCc2cc(S(=O)(=O)Nc3ccncc3)ccc2N1,inactive
15,COc1ccc(OC2=NS(=O)(=O)c3ccccc32)cc1,inactive
16,Cc1ccc(NS(=O)(=O)c2cc3c(cc2-c2cn[nH]c2)NC(=O)CO3)cc1C,inactive
17,O=C1CCc2cc(S(=O)(=O)Nc3ccc4c(c3)OCCO4)ccc2N1,inactive
18,O=C1c2ccccc2C(=O)N1c1nccs1,inactive
19,O=C1c2ccccc2C(=O)N1c1ncccc1O,inactive
20,Nc1cc(S(=O)(=O)N2CCN(S(=O)(=O)c3ccc4c(c3)OCCO4)CC2)ccn1,inactive
